# Laboratory results: PMC4336329 (PLoS ONE, 2015)
# The campaign covered roughly 310,000 compounds. About 14,000 (4.5%) showed an effect of 50% or more. The effect is printed as a negative number. The list comes from a sample in which strong results are over-represented; it also holds similar structures and randomly drawn compounds.
# Target: human ether-à-go-go-related gene (hERG) potassium channel (human, UniProt Q12809)
# Assay: primary screen, population patch clamp on CHO cells stably expressing hERG; higher = less effect of the substance
# 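Further: peak tail current of the secondary pulse compared with the same well before compound.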
# Sequence of human ether-à-go-go-related gene (hERG) potassium channel (Q12809 whole entry, looked up): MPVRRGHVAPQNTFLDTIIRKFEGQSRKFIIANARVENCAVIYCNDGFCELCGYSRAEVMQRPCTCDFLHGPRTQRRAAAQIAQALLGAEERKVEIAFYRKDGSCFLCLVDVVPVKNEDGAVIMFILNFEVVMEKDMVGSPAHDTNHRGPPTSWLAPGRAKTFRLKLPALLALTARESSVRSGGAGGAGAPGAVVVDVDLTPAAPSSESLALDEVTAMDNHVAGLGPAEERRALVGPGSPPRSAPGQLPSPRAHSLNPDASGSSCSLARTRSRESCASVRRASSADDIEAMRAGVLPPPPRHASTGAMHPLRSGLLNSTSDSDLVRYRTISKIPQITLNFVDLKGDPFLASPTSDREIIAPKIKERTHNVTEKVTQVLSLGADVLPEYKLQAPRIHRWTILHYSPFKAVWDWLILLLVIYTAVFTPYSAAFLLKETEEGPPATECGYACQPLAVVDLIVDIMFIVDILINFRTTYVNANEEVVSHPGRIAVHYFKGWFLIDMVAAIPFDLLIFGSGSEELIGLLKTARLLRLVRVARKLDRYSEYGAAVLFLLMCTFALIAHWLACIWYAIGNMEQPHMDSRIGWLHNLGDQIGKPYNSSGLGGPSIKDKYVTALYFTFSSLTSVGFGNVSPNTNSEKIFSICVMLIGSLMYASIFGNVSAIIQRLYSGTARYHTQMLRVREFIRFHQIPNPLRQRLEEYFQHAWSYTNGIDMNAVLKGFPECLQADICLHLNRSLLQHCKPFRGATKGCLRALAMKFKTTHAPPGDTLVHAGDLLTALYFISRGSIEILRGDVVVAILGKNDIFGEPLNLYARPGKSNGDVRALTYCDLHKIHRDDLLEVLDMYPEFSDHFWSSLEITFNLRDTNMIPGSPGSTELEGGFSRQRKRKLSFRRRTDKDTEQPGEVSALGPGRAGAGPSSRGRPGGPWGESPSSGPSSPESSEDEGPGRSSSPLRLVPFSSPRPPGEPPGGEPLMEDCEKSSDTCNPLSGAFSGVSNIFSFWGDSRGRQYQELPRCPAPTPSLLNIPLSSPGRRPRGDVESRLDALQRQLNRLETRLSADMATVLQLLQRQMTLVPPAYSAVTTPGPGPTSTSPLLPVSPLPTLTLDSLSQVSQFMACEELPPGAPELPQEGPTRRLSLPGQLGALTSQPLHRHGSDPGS
row,SMILES,"hERG current change (%, negative = inhibition) at 10uM [%]"
1,O=C(CN1CCC(n2cnc3cc(F)ccc32)CC1)Nc1ccccc1Br,-87.8
2,Cc1ccccc1OCCCN1CCOCC1,9.44
3,CCC(C)(C(=O)NC1CCCCC1)N(C(=O)CC1NC(=O)NC1=O)c1c(C)n(C)n(-c2ccccc2)c1=O (centres unmarked),12.8
4,Cc1ccc(C(=O)N/C(=C/c2ccc(Cl)cc2)C(=O)NCC2CCCO2)cc1 (centres unmarked),-48.7
5,COCCNC(=O)/C(C#N)=C/c1cccc(/C=C(\C#N)C(=O)NCCOC)c1,0.707
6,CC(c1ccc(F)cc1)n1c(-c2ccc3ccccc3n2)n[nH]c1=S (centres unmarked),18.1
7,CC(C)(C)c1ccccc1NC(=O)c1ccc2c(c1)SC1=NS(=O)(=O)CCN12,6.51
8,CCC(C)(C)c1ccc(OCCCC[n+]2ccc(C)cc2)c(C(C)(C)CC)c1.[Br-],-75.7
9,Cc1ccc(-n2c(-c3ccccc3)c[n+]3c2CCC3)cc1.[Br-],-50.7
10,CC1CN(CC(=O)NC(C)c2ccccc2)CC(C)O1 (centres unmarked),9.23
11,Cc1ccccc1-c1nnc(-c2ccccc2)o1,-6.58
12,COc1ccc(/C=N\NC(=O)c2ccccc2F)cc1COc1ccc(F)cc1F,11.7
13,COC(=O)c1ccc(OCCn2cnc3ccccc3c2=O)cc1,-11.2
14,O=C(CN1CCN(c2ccc(O)cc2)CC1)NC(c1ccccc1)c1ccccc1,-50.8
15,CC1CCN(c2nc3ccccc3nc2C(C#N)C(=O)NC2CCCCC2)CC1 (centres unmarked),10.1
16,Cl.Fc1ccc(CN2C3=NCCCN3c3ccccc32)cc1,-71.2
17,FC(F)(F)c1cnc(Sc2ncn[nH]2)c(Cl)c1,4.22
18,CCOC(=O)c1ccc(NC(=S)N(CCCN2CCCC(C)C2)Cc2ccco2)cc1 (centres unmarked),-70.9
19,COc1ccc(CCNS(=O)(=O)c2ccc3oc(C(=O)O)c(C)c3c2)cc1OC,0.0936

row,SMILES,"hERG current change (%, negative = inhibition) at 10uM [%]"
1,CCCn1c(=O)c(C(=O)NCc2cccnc2)c(O)c2ccccc21,-34.7
2,COC(=O)c1c(NC(=O)C(C)(C)C)sc2c1CCN(Cc1ccccc1)C2.Cl,-34.7
3,N=c1c(C(=O)NC2CCCCC2)cc2c(=O)n3ccccc3nc2n1Cc1ccc(F)cc1,-77
4,CCN(CC)c1ccc(C(=O)OCC(=O)Nc2ccc3[nH]c(=O)[nH]c3c2)cc1,5.58
5,O=C(COc1ccc(Cl)cc1)N(Cc1cccs1)C1CCS(=O)(=O)C1 (centres unmarked),-48.1
6,CCCCN(C)CCCNC(=O)c1cn(C)c2ccc(S(=O)(=O)N(C)C3CCCCC3)cc2c1=O,-75
7,O=C(Nc1ccc2oc(=O)ccc2c1)c1cc([N+](=O)[O-])ccc1N1CCOCC1,-41.8
8,COc1cc(NC(=O)c2ccc(Br)o2)ccc1NC(=O)c1ccccc1Cl,-22.4
9,CCN(CC)S(=O)(=O)c1ccc(/C=C/C(=O)OCC#N)cc1,-12.4
10,COC(=O)c1c(NC(=S)NN2CCOCC2)sc2c1CCCC2,8.03
11,CC1CC(C)CN(CCCNC(=O)c2c(O)nc3ccccn3c2=O)C1 (centres unmarked),6.75
12,O=S(=O)(Nc1c(F)cccc1F)c1ccc2c(c1)OCCO2,9.82
13,CCc1ccc(-c2cc(C)no2)cc1S(=O)(=O)Nc1cc(C)on1,10.3
14,Cc1cc(C)nc(N2CCC(C(=O)NC3CCCCCC3)CC2)n1,-4.75
15,COc1ccc(-n2c(/C=C/c3ccc(O)c(O)c3)nc3ccccc3c2=O)cc1,10.6
16,COc1ccc(Cl)cc1NC(=S)N1CCN(c2ncccn2)CC1,13.6
17,CSc1nc(C)c2c(n1)N(c1ccc(O)cc1)CC2,4.88
18,COc1ccc(N(CC(=O)N2CCc3ccccc3C2)S(C)(=O)=O)cc1Cl,-25.7
19,COc1cccc(NC(=O)CN(C)C(=O)c2ccc(N3CCOCC3)c([N+](=O)[O-])c2)c1,-37.6

row,SMILES,"hERG current change (%, negative = inhibition) at 10uM [%]"
1,Cc1ccc(S(=O)(=O)N2CCC(C(=O)NCCCN3CCCC3=O)CC2)cc1C,7.98
2,CN(C)S(=O)(=O)n1cc(/C=C(\NC(=O)c2ccccc2)C(=O)NCCCn2ccnc2)c2ccccc21,8.31
3,CCN(CC)CCCn1c(SCC(=O)Nc2cccc(F)c2)nnc1-c1ccoc1C,-68.2
4,CCOC(=O)c1ccc(Nc2cc(C)nc3nc(C)nn23)cc1,-53
5,Cc1ccc(C(=O)Nc2ncccc2O)cc1S(=O)(=O)N1CCCCC1,-14.3
6,COc1ccccc1-c1nnc(SCC(=O)NC2CCCCC2)o1,-27.4
7,Cc1cc(C)nc(-n2cc(C(=O)c3cc(F)ccc3O)cn2)n1,9.85
8,O=C(/C=C\c1ccc(-c2cccc([N+](=O)[O-])c2)o1)N1CCOCC1,-10.2
9,O=C(O)Cc1sc(NCCc2ccccc2)nc1-c1ccc(F)cc1,3.77
10,CCOC(=O)N1CCC(N(CCN(C)C)C(=S)Nc2cccc(Cl)c2C)CC1,12.5
11,CC(C)COC(=O)C(C#N)c1nc2ccccc2nc1N1CCN(Cc2ccccc2)CC1 (centres unmarked),-12
12,COc1ccc(NC(=O)Cc2ccccc2)cc1,4.36
13,O=C(CNC(=O)CNC(=O)c1ccc(Cl)cc1Cl)NCc1cccc(Cl)c1,-1.95
14,COc1cccc(CNCCc2ccc3c(c2)OCO3)c1OC.O=C(O)C(=O)O,-15.5
15,CCOc1ccc(CC(=NCCc2ccccc2)C2=C(O)CC(C)(C)CC2=O)cc1OCC,-21.3
16,CCOC(=O)C1CCCNC1=O (centres unmarked),14.8
17,N#Cc1c(N)nc2c3c(sc(=N)c2c1N)NC(=O)CC3c1c(F)cccc1Cl (centres unmarked),-15.7
18,COc1ccc(N(C(C)=O)C2C=CS(=O)(=O)C2)c(OC)c1 (centres unmarked),9.14
